# SW480 rerep = A quantitative high throughput screen for small molecules that induce DNA re-replication in SW480 colon adenocarcinoma cells | SW480 DNA re-replication, Hoechst DNA content imaging, 48 h | Potency, µM (doses to about 46.1 µM), for the others: at the highest dose re-replication activation, actives largely listed as activators | 340,000 compounds, 1.8% hits; note: % of control where 0% means no effect; nearly all actives have a fitted effect of over 55% in size
#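 Treated cells incubate 48 hr (37 C, 5% CO2), are stained 40 min with Hoechst, and nuclear fluorescence is enumerated; a rise in nuclei with high DNA signal marks re-replication.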
# KB-3-1 cytotox = qHTS assay for MDR1-selective chemotherapeutics: Primary screen using the parental adenocarcinoma cell KB-3-1; Potency, µM (doses to about 46.1 µM), most hits filed as cytotoxic; KB-3-1 viability, CellTiter-Glo ATP luminescence, 72 h; 400,000 compounds, 1.4% hits; note: % is set by controls: 0 for no effect and ±100 for the full control effect; nearly all actives have a fitted effect of over 60% in size
#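 Cytotoxicity measured as CellTiter-Glo luminescence after 72 h at 37 C. Compound titrations were pinned onto drug-naive KB-3-1 parental adenocarcinoma cells grown in DMEM with 10% FBS, and normalized data fitted to concentration-response curves.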
# PINK1 expr mod = A Quantitative High throughput Screen to Identify Chemical Modulators of PINK1 Expression; Potency, µM (doses to about 76.6 µM), for inactives: top-dose activation (PINK1 increase), hits mostly activators; PINK1 immunofluorescence, high-content cytometry, 24 h; AID 624263, 2012; 410,000 compounds, 0.2% hits; active = well fitted activation curve with a large enough effect; inconclusive = small, poorly fitted or top-dose-only effect; cell line not stated here; note: % of control where 0% means no effect; nearly all actives have a fitted effect of over 65% in size
#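 Stable cell line treated 24 h with compounds at 5 concentrations (CCCP controls), then fixed and immunostained for PINK1 plus nuclear and cell stains; PINK1 immunofluorescence quantified by laser-scanning microplate cytometry.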
# KB-V1 cytotox = qHTS assay for MDR1-selective chemotherapeutics: Primary screen using the drug-selected MDR subline cells KB-V1; KB-V1 MDR cells viability, CellTiter-Glo, 72 h; Potency, µM (highest dose often 46.1 µM), most hits filed as cytotoxic; 400,000 compounds, 3.4% hits; AID 1347076, 2019; note: % is set by controls: 0 for no effect and ±100 for the full control effect; nearly all actives have a fitted effect of over 60% in size
#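 Readout: CellTiter-Glo luminescence, 10 min after addition. Cells: KB-V1 MDR subline, 72 h at 37 degrees C with compound. Analysis: corrected, normalized data fitted to concentration-effect curves.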
# PTAP TSG101 blk = qHTS Assay for Iinhibitors of HIV-1 Budding by Blocking the Interaction of PTAP/TSG101; Fluorescence polarization, FITC-PTAP peptide / Tsg101 binding; AID 493005, 2010; Tumor susceptibility gene 101 protein (Homo sapiens), Q99816; 340,000 tested, under 10 active; Potency, µM (highest dose often 115 µM), for the others: at the top dose activity change, negative = inhibition, most hits filed as inhibitors; active = well fitted inhibition curve with a large enough effect in the main read-out, with a control signal flat, not every such curve was filed as active; inconclusive = small, poorly fitted or top-dose-only effect, or effect the other way, or a change in a side signal; inactive = no such curve, though single readings can be large or run the other way; note: % of control where 0% means no effect
# Target sequence (Q99816 whole entry, looked up): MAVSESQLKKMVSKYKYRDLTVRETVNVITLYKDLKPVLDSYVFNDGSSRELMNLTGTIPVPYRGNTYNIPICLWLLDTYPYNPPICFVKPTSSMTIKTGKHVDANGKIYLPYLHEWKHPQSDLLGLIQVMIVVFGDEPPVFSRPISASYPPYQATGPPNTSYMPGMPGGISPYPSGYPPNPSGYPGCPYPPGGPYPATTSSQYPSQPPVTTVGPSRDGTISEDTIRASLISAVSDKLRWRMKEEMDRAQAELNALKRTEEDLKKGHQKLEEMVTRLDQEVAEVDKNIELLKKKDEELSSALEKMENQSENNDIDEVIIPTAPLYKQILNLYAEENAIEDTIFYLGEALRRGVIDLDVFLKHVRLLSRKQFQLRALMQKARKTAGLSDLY
#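 Tsg101 binding domain (10 uM final) was mixed with compound and a FITC-labeled PTAP peptide (50 nM final) in HEPES pH 7.5 buffer with NaCl, Tween 20, EDTA and TCEP; fluorescence polarization was read after 20 min at r.t.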
# MCF10A rerep = A quantitative high throughput screen for small molecules that induce DNA re-replication in MCF 10a normal breast cells. MCF 10A DNA re-replication, Hoechst nuclear intensity, 48 h. Potency, µM (top dose mostly 46.1 µM), for the others: at the top dose activity, positive = re-replication, hits mostly activators. 350,000 compounds, 2.9% hits. AID 624296, 2012; note: % of control where 0% means no effect; nearly all actives have a fitted effect of over 50% in size
# * = called active by the depositor; i = inactive; ? = inconclusive; nt = no result shown; [ ] = dose if it differs, or a comment. An excerpt weighted towards active compounds, which were near 6.8% of everything screened. Unless noted, calls come from the whole dose curve; as a rule, active = well fitted curve in the direction sought with a large enough effect; inconclusive = small, poorly fitted or top-dose-only effect, or another doubt; inactive = no such curve, though single readings can be large; an effect the other way counts as inactive or inconclusive. Potency is the fitted concentration of half-maximal effect.
SMILES,SW480 rerep,KB-3-1 cytotox,PINK1 expr mod,KB-V1 cytotox,PTAP TSG101 blk,MCF10A rerep
COCC1CCCCN1C(=O)CCCn1nnnc1CN1CCC(C)CC1 (centres undefined),-8.2%,nt,2.0%,nt,1.9%,2.3%
Clc1cccc(-c2cc3nc4c(c(NCc5ccco5)n3n2)CCCC4)c1,?,i,nt,20.6µM*,-4.3%,23.1%
Cc1cc(Br)ccc1NC(=O)CN1C(=O)C2C3CC(c4ccccc4)C(C3)C2C1=O (centres undefined),5.3%,i,4.7%,20.6µM*,1.1%,?
O=C(NCC1OCCc2ccccc21)c1ccc(NC(=O)c2cccc(Br)c2)cc1 (centres undefined),-2.9%,i,15.1%,2.59µM*,-0.9%,?
O=C(CSc1nccn1Cc1ccc(F)cc1)NCc1ccc(F)cc1,nt,i,-4.4%,i,nt,nt
CC1CN(C(=O)c2cc3c(=O)n4ccccc4nc3s2)CC(C)O1 (centres undefined),-1.3%,i,0.5%[38.3 µM],i,-4.1%,0.3%
COc1cc(-c2ccc3oc(-c4ccsc4)c(C#CC4(O)CCCCC4)c3c2)cc(OC)c1OC,?,i,3.0%,i,-0.7%,18.4µM*
CC1C=CC=CC=CC=CC=CC=CC=CC(OC2OC(C)C(O)C(N)C2O)CC2OC(O)(CC(O)CC(O)C(O)CCC(O)CC(O)CC(=O)OC(C)C(C)C1O)CC(O)C2C(=O)O (centres undefined),6.51µM*,4.11µM*,4.4%,?,5.7%,3.26µM*
COCCn1ccc2c(OCC(=O)Nc3cccc(OC)c3)cccc2c1=O,nt,i,-1.1%,?,nt,nt
Cc1ccc2cccc(NC(=O)c3ccc(-c4cccc(Cl)c4Cl)o3)c2n1,nt,i,0.5%,i,nt,nt
CCCCN1CC[C@H]2C=CC[C@@H](C(=O)NC3CCCCC3)[C@H]2C1=O,nt,i,nt,?,nt,nt
CCSc1nnc(-c2c[nH]c3ccccc23)o1,-6.5%,i,6.2%,i,-1.7%,-0.8%
Cc1sc(NC(=S)NC(=O)CCc2ccccc2)c(C(N)=O)c1C,0.291µM*,0.184µM*,9.4%,?,-3.8%,0.13µM*
O=C(CNC(=O)Cc1ccccc1)NCc1cccs1,-3.2%,i,1.0%,i,-1.5%,0.5%
CC(C)c1c(C(=O)N/N=C/c2ccccc2OCc2c(F)cccc2Cl)nnn1-c1nonc1N,9.2µM*,i,4.6%,16.4µM*,6.2%,?
COc1ccc(C(NC(=O)c2c(F)c(F)c(F)c(F)c2F)c2ccccc2)cc1 (centres undefined),?,?,-3.7%,i,-0.3%,6.51µM*
Cc1ccc(S(=O)(=O)N2CCC(=O)N([C@H](COCc3ccc(C(F)(F)F)cc3)Cc3ccccc3)CC2)cc1,nt,?,0.4%,i,nt,nt
Cc1ccccc1NC(=O)c1cccc(N2C(=O)C3C4CCC(C4)C3C2=O)c1 (centres undefined),1.9%,i,33.3%[38.3 µM],23.1µM*,0.7%,-2.1%
CCOC(=O)c1cc2c(=O)n3ccccc3nc2n(C(C)C)c1=NC(=O)c1c(-c2c(F)cccc2Cl)noc1C,18.4µM*,?,3.8%,?,-0.1%,?
Nc1c(C(=O)Nc2ccccc2)sc2nc3c(c(-c4ccco4)c12)CCCC3,?,i,5.5%,i,-1.6%,?
O=C(CCCCCN1C(=O)c2ccccc2C1=O)Nc1ccccc1,-13.0%,i,-3.2%[38.3 µM],i,-8.0%,-1.1%
Cc1ccc(C(=O)NC(=S)NNS(=O)(=O)c2ccccc2)cc1,-3.0%,i,1.5%,i,-0.9%,?
COc1ccc2c(=O)c3c(=O)n(Cc4ccco4)c(C(C)C)nc3oc2c1,-4.7%,i,10.3%,20.6µM*,-5.2%,15.9%
O=C(CCl)Nc1ccc(-c2ccccc2)cc1,?,?,-2.8%,?,-4.3%,16.4µM*
COc1ccc(C(CCN(Cc2ccc(OC)c(OC)c2)C(C)=O)c2ccccc2)cc1 (centres undefined),-154.1%,i,0.1%,i,-10.0%,?
SMILES,SW480 rerep,KB-3-1 cytotox,PINK1 expr mod,KB-V1 cytotox,PTAP TSG101 blk,MCF10A rerep
COc1ccc(CCNC(=O)c2ccc3c(c2)N(Cc2ccc(F)cc2)C(=O)c2ccccc2S3(=O)=O)cc1OC,nt,nt,1.2%,nt,nt,nt
CC1OC(CC(=O)O)CC2=C1C(=O)c1c(O)cccc1C2=O (centres undefined),?,3.66µM*,-6.1%,2.91µM*,-3.7%,?
CC1CCN(CC2CCN(C(=O)NCc3ccccc3)CC2)CC1,nt,i,-0.9%,i,nt,nt
OCC1OC(n2ccc3c2ncn2ncnc32)C(O)C1O (centres undefined),nt,?,0.2%,0.651µM*,nt,nt
COc1ccc(NC(=O)CC2CC3CCC2C3)cc1S(=O)(=O)N1CCOCC1 (centres undefined),-1.5%,i,-0.1%,13µM*,-1.8%,9.5%
CN(C)C(=O)CSc1nnc([C@H](Cc2c[nH]c3ccccc23)NC(=O)OC(C)(C)C)o1,-5.9%,i,2.3%,13µM*,-3.9%,-4.9%
CCOc1cccc(C2CC(=O)Nc3cc4c(cc32)OCCO4)c1 (centres undefined),nt,nt,7.0%,nt,nt,nt
O=C(CCC1CCN(C(=O)C2CC=CCC2)CC1)Nc1ccccc1 (centres undefined),nt,i,1.5%,16.4µM*,nt,nt
O=C(c1cc(C(F)(F)F)cc(C(F)(F)F)c1)N1CCC2(CCCN(Cc3nccs3)C2)CC1,nt,nt,0.6%,nt,nt,nt
COc1cccc(OCC(=O)Nc2ccncc2)c1,-2.6%,?,0.3%,i,-8.4%,1.1%
Cc1ccccc1NC(=O)c1cccc2nc3ccccc3nc12,18.4µM*,?,10.6%,?,-5.9%,?
COc1ccc(S(=O)(=O)Cc2ccc(C(=O)NCCCN(C)c3ccccc3)o2)cc1,-0.7%,i,1.1%[38.3 µM],6.51µM*,-9.0%,2.7%
CN(C(=S)Oc1ccc(C(=O)Nc2ccccc2)cc1)c1ccccc1,?,?,1.8%,2.91µM*,-4.3%,16.7%
Cc1cccc(/C=N\Nc2cn[nH]c(=O)c2Cl)c1,0.9%,i,-6.8%[38.3 µM],4.11µM*,nt,23.2%
O=C(N1CCN(c2ccccn2)CC1)N1c2ccccc2Sc2ccccc21,0.651µM*,0.581µM*,7.7%[38.3 µM],1.84µM*,-7.3%,?
O=C(c1ccc2ccccc2n1)N1CCN(Cc2c(F)cccc2Cl)CC1,7.3%,i,-2.5%,i,-3.0%,?

# Assay outcomes as filed in PubChem.
